Screening data as filed in PubChem.
FUS yeast rescue: qHTS for Suppressors of FUS Proteinopathy: Primary screen using FUS-linked yeast assay | 0.24% of 390,000 active | S. cerevisiae FUS-expressing, growth rescue, OD600, 24 h | Potency, µM (series often up to 76.6 µM), usual class: activators; note: nearly all actives have a fitted effect of over 55% in size
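Quantitative HTS measuring growth restoration of FUS-toxic yeast. Galactose-induced cells (OD 0.005) were exposed 24hr at 30C to compounds at several concentrations, then absorbance at 600 nm was recorded.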
uPA generation: qHTS for Inhibitors of Cell Surface uPA Generation; Potency, µM (highest dose often 38.3 µM), hits mostly inhibitors; 0.31% of 330,000 active; cell surface uPA generation assay, qHTS; active = well fitted inhibition curve with a large enough effect; inconclusive = small, poorly fitted or top-dose-only effect; inactive = no such curve, though single readings can be large or run the other way; tested in mouse RAW 264.7 cells; note: nearly all actives have a fitted effect of over 55% in size
TDP43 rescue: qHTS of TDP-43 Inhibitors. TDP-43 expressing yeast growth rescue, BacTiter-Glo, 24 h. Potency, µM (titrated, usually from 46.1 µM), usual class: activators. 1.8% of 410,000 active. AID 652104, 2013; note: nearly all actives have a fitted effect of over 50% in size
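Readout is BacTiter-Glo luminescence of cell growth, so inhibitors register as activators. TDP-43-expressing yeast at OD600=0.02 in galactose medium, after raffinose pregrowth to mid-log, were incubated with compound for 24 hr at 30 deg C.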
Abeta rescue: qHTS for compounds that reverse cellular toxicity of Amyloid beta (A-beta) peptide in yeast: Primary Screen; yeast expressing A-beta42, growth rescue, OD600, 48 h; response scale: 0% DMSO, 100% iron-clioquinol control; Potency, µM (highest dose often 46.1 µM), actives largely listed as activators; 0.063% of 410,000 active; AID 1347071, 2019; note: nearly all actives have a fitted effect of over 55% in size
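Yeast A-beta toxicity model in growth medium with pinned compounds, 48 h at 30 C; growth read as absorbance at 600 nm. Normalized to FeCl3/clioquinol equimolar mix (positive) and DMSO (negative).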
Chronic BCR inh: qHTS Assay to Find Inhibitors of Chronic Active B-Cell Receptor Signaling. Potency, µM (top dose mostly 46.1 µM), most hits filed as inhibitors. AID 493014, 2011. ABC-DLBCL IkBa-CBG/CBR reporter, luminescence ratio, 4 h. 0.05% of 340,000 active; active = well fitted inhibition curve with a large enough effect in the signal ratio, with a control signal flat, not every such curve was filed as active; inconclusive = small, poorly fitted or top-dose-only effect, or effect the other way, or a change in a side signal; the % refers to the signal ratio
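TMD8 human ABC-DLBCL cells with doxycycline-inducible IκBα–green luciferase fusion and unfused red luciferase, in 0.5% FBS medium; compounds up to 46 uM, 4 h at 37C. Green/red luminescence ratio, filter-overlap corrected, fitted to concentration-response curves.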
aSyn yeast inh: qHTS of alpha-syn Inhibitors | 0.14% of 370,000 active | Potency, µM (top dose mostly 46.1 µM), actives largely listed as activators | AID 652106, 2013 | Yeast expressing alpha-synuclein, growth rescue, BacTiter-Glo, 24 h; note: nearly all actives have a fitted effect of over 65% in size
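Screening used galactose-induced yeast with toxic alpha-synuclein levels, exposed to compound for 24 hr at 30 deg C. Cell growth, read with BacTiter-Glo luminescence, gave the measured signal.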
Of the large screens only hits and unclear results are named; the others gave an inactive call; ! = not confirmed by another sample. An excerpt weighted towards active compounds, which were near 2.3% of everything screened. Unless noted, calls come from the whole dose curve; as a rule, active = well fitted curve in the direction sought with a large enough effect; inconclusive = small, poorly fitted or top-dose-only effect, or another doubt; inactive = no such curve, though single readings can be large; an effect the other way counts as inactive or inconclusive.

Cc1ccsc1C1Nc2ccc3ncccc3c2C2=C1C(=O)CC(C)(C)C2 (stereo unspecified)	FUS yeast rescue 13µM, Chronic BCR inh inconclusive (no result: uPA generation)
O=C(c1ccc2nc(N3CCOCC3)sc2c1)N1CCC(Cc2ccccc2)CC1	FUS yeast rescue inconclusive, TDP43 rescue 25.1µM
CC1(C(=O)NS(=O)(=O)c2ccccc2)CCN1C(=O)C1(c2ccc(Cl)cc2)CCC1 (stereo unspecified)	none (no result: uPA generation, Chronic BCR inh)
CC(C)(C)N1C(=O)[C@H]2[C@@H](c3ccc(Br)cc3)N3C(=O)N(c4ccccc4)C(=O)[C@@]3(Cc3ccccc3)[C@H]2C1=O	FUS yeast rescue inconclusive, Chronic BCR inh inconclusive
O=C(Nc1ccc(Cl)cc1)C1CCN(C(=O)c2cccs2)CC1	none
CN1c2ccccc2SC2C(c3ccccc3)=NOC21 (stereo unspecified)	TDP43 rescue 17.8µM (no result: uPA generation, Chronic BCR inh)
COC(=O)c1sc(N)nc1CCNC(=O)OC(C)(C)C	aSyn yeast inh inconclusive (no result: uPA generation, Chronic BCR inh)
CCCC(=O)N1CCN(c2nc3ccc(CC)cc3s2)CC1	TDP43 rescue inconclusive
CN(C(=O)C1Cc2c(-c3ccccc3Oc3ccccc3)ccnc2O1)c1ccccc1 (stereo unspecified)	FUS yeast rescue inconclusive, TDP43 rescue inconclusive (no result: uPA generation, Chronic BCR inh)
Cc1nc(N2CCOCC2)nc(N2CCCCC2C)c1[N+](=O)[O-] (stereo unspecified)	TDP43 rescue 20µM
CCN(CC)S(=O)(=O)c1ccc(N2CCN(CCO)CC2)nc1	none
CCOC(=O)C1(CC2CCCCO2)CCN(S(=O)(=O)c2cc(C)cs2)CC1 (stereo unspecified)	none (no result: uPA generation)
CN1C(=O)COc2ccc(C(=O)c3oc4ccccc4c3-c3cnc4c(c3)COc3ccccc3-4)cc21	none (no result: FUS yeast rescue, uPA generation, TDP43 rescue, Abeta rescue, aSyn yeast inh)
Cn1nccc1-c1coc2c(C(=O)NCC3CCOCC3)cccc12	none (no result: uPA generation, Chronic BCR inh)
CCCCC[C@H](O)/C=C/C1C(=O)C=C[C@H]1C/C=C\CCCC(=O)OC (stereo partly specified)	uPA generation inconclusive, TDP43 rescue 28µM (no result: Chronic BCR inh)
CC(SC#N)C(=O)C12CC3CC(CC(C3)C1)C2 (stereo unspecified)	TDP43 rescue 11.2µM, Chronic BCR inh inconclusive
CCOC(=O)[C@H]1[C@H]2COc3ccc(Cl)cc3[C@@H]2N2C(=O)c3cc(Cl)ccc3NC(=O)[C@@]12C	uPA generation inconclusive, Abeta rescue 3.55µM, Chronic BCR inh inconclusive
Cc1cc(C)c(NC(=O)CNC(=O)COC(=O)Cc2cccs2)c(C)c1	TDP43 rescue 11µM
Cc1ccc2[nH]cc(C(c3ccccc3)c3cccs3)c2c1 (stereo unspecified)	TDP43 rescue 8.91µM (no result: uPA generation, Chronic BCR inh, aSyn yeast inh)
COc1ccc(-c2cn[nH]c2-c2ccc(OC)cc2O)cc1	TDP43 rescue 25.1µM, Abeta rescue inconclusive, aSyn yeast inh 22.4µM
COc1ccc(C(=O)/C=C2/C(=O)Nc3ccccc32)cc1OC	FUS yeast rescue inconclusive, Chronic BCR inh inconclusive
Cc1ccc(CCNC(=O)c2cc3c(s2)-c2c(C)cccc2OC3)cc1	none (no result: uPA generation, Chronic BCR inh, aSyn yeast inh)
CC1(C)NC(=O)N(CCCCOc2ccc(Br)cc2Cl)C1=O	TDP43 rescue 12.6µM
Cc1nnc(NC(=O)Cc2ccc(OCc3c(C)noc3C)cc2)s1	FUS yeast rescue 14µM, Chronic BCR inh inconclusive
Cc1cc(C)nc(NC(=NCCc2c[nH]c3ccccc23)NC(=O)Nc2ccc(Cl)cc2)n1	TDP43 rescue 22.4µM (no result: FUS yeast rescue)
CCCCc1ccc(-c2noc(CCC(=O)NCC)n2)cc1	none (no result: uPA generation, TDP43 rescue, Abeta rescue, Chronic BCR inh, aSyn yeast inh)
O=C(Nc1nc2ccc(F)cc2s1)c1ccccn1	Abeta rescue inconclusive, Chronic BCR inh inconclusive, aSyn yeast inh 11µM
O=C(CSc1nnc2ccc3ccccc3n12)Nc1ccccc1Cl	TDP43 rescue 18µM (no result: uPA generation, Chronic BCR inh, aSyn yeast inh)
Cc1ccc(CSCC(=O)N2CCN(c3cc(Cl)ccc3C)CC2)cc1	TDP43 rescue 18µM (no result: uPA generation, aSyn yeast inh)
COc1ccc(C2c3[nH]c4ccc(OC)cc4c3CCN2C(=O)Nc2ccccc2)cc1 (stereo unspecified)	FUS yeast rescue inconclusive, TDP43 rescue 20µM (no result: uPA generation, Chronic BCR inh, aSyn yeast inh)
Cc1cc(C)c(NC(=O)c2sc3nc4c(cc3c2N)C(=O)CC(C)(C)C4)c(C)c1	FUS yeast rescue inconclusive, TDP43 rescue 20µM
OC(COc1ccccc1)CN1CCCCCC1 (stereo unspecified)	none
COc1ccc(Cc2nn3c(-c4cc(OC)c(OC)c(OC)c4)nnc3s2)cc1	FUS yeast rescue inconclusive, TDP43 rescue 22µM, Chronic BCR inh inconclusive
CC(Sc1nnnn1C)C(=O)Nc1ccc(Oc2ccccc2)cc1 (stereo unspecified)	TDP43 rescue 16µM
CCCOc1ccc(C(=O)Nc2cc(-c3nc4ccccc4[nH]3)ccc2C)cc1	TDP43 rescue 12.6µM (no result: uPA generation, Chronic BCR inh, aSyn yeast inh)
NNC(=O)c1cc2c(ccc3ccccc32)o1	TDP43 rescue inconclusive, Chronic BCR inh inconclusive
COc1ccc(/C=N/NC(=O)c2ccoc2C)cc1COc1ccc(Cl)cc1	FUS yeast rescue inconclusive, TDP43 rescue 14.1µM, Abeta rescue inconclusive (no result: Chronic BCR inh)
COc1ccc(-c2oc3cc(OC(C)=O)cc(OC(C)=O)c3c(=O)c2OC)cc1	none (no result: Chronic BCR inh)
C=C(C)CNC(=S)NN=C1c2ccccc2-c2ccccc21	Chronic BCR inh inconclusive
CC(C)CC(COCc1ccc(Cl)cc1)N1CCN(C(=O)c2ccc(Cl)cc2Cl)CCC1=O (stereo unspecified)	FUS yeast rescue inconclusive, uPA generation inconclusive, TDP43 rescue 25.1µM, Chronic BCR inh inconclusive, aSyn yeast inh inconclusive
COc1ccccc1Cc1c(-c2ccccc2)nc2ccc(Br)cn12	TDP43 rescue 35µM (no result: uPA generation, Chronic BCR inh)
Cc1onc(C(=O)N2CCN(c3ccccc3)CC2)c1[N+](=O)[O-]	TDP43 rescue inconclusive
CCCC(C)NC(=O)c1ccc(OCc2ccc(Cl)cc2)c(OC)c1 (stereo unspecified)	TDP43 rescue 22µM, Chronic BCR inh inconclusive
COc1ccc([C@H]2CC(=O)C=C(c3ccccc3OC)C2)cc1OC	TDP43 rescue 20µM
COc1cc(C=C2CN(C)C(=O)C2=O)ccc1O	none (no result: uPA generation, Chronic BCR inh)
O=C(Nc1ccccc1)N1CCN(c2ccccc2)CC1	TDP43 rescue 8.9µM (no result: Chronic BCR inh)
CS(=O)(=O)c1nc([N+](=O)[O-])nn1CCCc1ccccc1	TDP43 rescue 17.8µM (no result: Chronic BCR inh)
O=C(Nc1cccc(NC(=O)c2ccccc2)n1)c1ccccc1	TDP43 rescue 11µM, Chronic BCR inh inconclusive
NC(=Nc1ccc(Cl)cc1)c1ccccc1	none
CCOC(=O)c1cccc(-n2cccc2/C=C2\NC(=O)N(CC(=O)O)C2=O)c1	none (no result: TDP43 rescue, aSyn yeast inh)
Cc1ccc(C(=O)Nc2ccc(-c3csc(C)n3)cc2)cc1	Chronic BCR inh inconclusive
C[C@@]12C(=O)Nc3cc(Cl)ccc3C(=O)N1[C@H]1c3ccccc3OC[C@@H]1[C@@H]2c1ccccc1	uPA generation inconclusive, Chronic BCR inh inconclusive
